Laboratory results taken from PubChem BioAssay (NCATS).
Records with an inconclusive call do not appear. Unmarked numbers belong to inactive results. Calls come from the whole dose curve; as a rule, active = well fitted cell-killing curve with a large enough effect; inconclusive = small, poorly fitted or top-dose-only effect; inactive = flat fitted curve, though single readings scatter.

experiment: Cell Viability - LYMP1-002 - Assay at 16 hr (AID 948); settings: LYMP1-002 lymphoblastoid cell viability; series mostly up to 92.2 µM; activity change, negative = cytotoxicity: at the top concentration;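 note: 0% = DMSO alone and full effect = 92 µM tetraoctylammonium bromide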
From the text: NIH Chemical Genomics Center [NCGC]
NIH Molecular Libraries Screening Centers Network [MLSCN]
National Institutes of Environmental Health Sciences [NIEHS]
National Toxicology Program [NTP]
We have developed a 1536-well cell-based assay for quantitative high throughput screening (qHTS) against a number of cell lines to determine in vitro cytotoxicity of small molecules. This particular assay uses a human lymphoblastoid cell line (LYMP1-002) purchased from Coriell Institute for Medical Research.
NCGC Assay Protocol Summary:
The CellTiter-Glo luminescent cell viability assay (Promega) is a homogeneous method to measure the number of viable cells in culture. The end point readout of this assay is based on quantitation of intracellular ATP, an indicator of metabolic activity, using the luciferase reaction. Luciferase catalyzes the oxidation of beetle Luciferin to oxyluciferin and light in the presence of ATP. The luminescent signal is proportional to amount of ATP present.
Using the CellTiter-Glo luminescent cell viability assay, the amount of cellular ATP was measured in the lymphoblastoid cell line with complete culture medium following compound treatment for 16 hours. The assay was performed in opaque white Kalypsys 1536-well plates. In the screen, tetraoctylammonium bromide was used as positive control. Library compounds were measured for their ability to cause acute toxicity in the cell line, as reflected by a decrease in intracellular ATP levels, in a concentration-dependent manner. […] AC50 values were determined from concentration-response data modeled with the standard Hill equation.
qHTS protocol for CellTiter Glo lymphoblastoid cellular assay
[Step] [Parameter] [Value] [Description]
1. Reagent; 5 uL; 2500 lymphoblastoid cells/well
2. Time; 5 hr; 37 C incubation
4. Controls; 23 nL; Tetraoctylammonium bromide 6.4pM to 92 uM
5. Time; 16 hr; 37 C incubation
6. Reagent; 5 uL; CellTiter Glo reagent
7. Time; 30 min; Room Temperature
8. Detection; Luminescence; Viewlux plate reader
Keywords: cell viability, cytotoxicity, lymphoblastoid cell line, luminescence, NTPHTS, NTPHTS_NCGC, NIEHS, DSSTox, MLSMR, MLSCN, NIH Roadmap, qHTS, NCGC

Row | Structure (SMILES) | activity change, negative = cytotoxicity [%]
1 | O=[N+]([O-])c1cccc(I)c1 | -4.14
2 | Nc1ccccc1O | -3.5
3 | CCNC(=S)NCC | -3.01
4 | O=C1OC(=O)c2ccccc21 | -4.5
5 | c1ccncc1 | 2.04
6 | CCN(CC)c1ccc(N)cc1 | -25.8
7 | O=[N+]([O-])c1ccccc1Nc1ccccc1 | -2.2
8 | Clc1nc2ccccc2nc1Cl | -8.91
9 | O=[N+]([O-])c1cc(Cl)c(Cl)c(Cl)c1Cl | -25.2
10 | CCCCCCc1ccc(-c2ccc(C#N)cc2)cc1 | -10.7
11 | C/C(Cl)=C/CCl | -9.41
12 | COc1ccc([N+](=O)[O-])cc1N | -2.61
13 | O=C(O)/C=C/c1ccc(/C=C/C(=O)O)cc1 | -9.35
14 | O=C(O)c1ccc([N+](=O)[O-])cc1 | -2.31
15 | C1CCCNCC1 | -0.469
16 | CCC(Cl)CC(Cl)C(Cl)C(Cl)C(Cl)C(C)Cl (stereo not given) | -7.71
17 | Cc1c(N)cccc1Cl | -1.6
18 | Cc1ccc(S(N)(=O)=O)cc1 | 1.67
19 | CC(C)COC(=O)COc1cc(Cl)c(Cl)cc1Cl | 1.36
20 | CC(/C=C/C=C(C)/C=C/C(=O)O)=C\C=C\C=C(C)\C=C\C=C(C)\C=C\C(=O)O | -10.9

Row | Structure (SMILES) | activity change, negative = cytotoxicity [%]
21 | Cc1ccc(C(=O)O)cc1[N+](=O)[O-] | -4.55
22 | CCN(CC)c1ccc2c(C)cc(=O)oc2c1 | -5.24
23 | c1ccc(SCCSc2ccccc2)cc1 | -3.15
24 | O=C(O)c1cc(N=Nc2ccc([N+](=O)[O-])cc2)ccc1O | -5.69
25 | C[Si](C)(C)Cl | -0.281
26 | C=CC(=O)CC | -0.307
27 | C=CC(C)(O)CCCC(C)CCCC(C)CCCC(C)C (stereo not given) | -4.46
28 | CCc1ccc(C(c2ccc(CC)cc2)C(Cl)Cl)cc1 | -6.03
29 | C=Cc1cccc(C)c1 | -0.252
30 | CN(C)c1ccc(Cc2ccc(N(C)C)cc2)cc1 | -12.1
31 | Nc1ccc2c(c1)C(=O)c1ccccc1C2=O | -16.2
32 | CC(C)OCC1CO1 (stereo not given) | -4.34
33 | Cc1c2ccccc2c(C)c2c1ccc1ccccc12 | -27.1
34 | O=CC(=O)c1ccccc1 | -7.24
35 | Cc1cc2nc(N)sc2cc1C | -4.44
36 | NC(=O)Nc1nc2ccccc2[nH]1 | -3.56
37 | COc1cc(-c2ccc(N=C=O)c(OC)c2)ccc1N=C=O | -5.29
38 | CC(=O)OC1CC(C)OC(C)O1 (stereo not given) | -1.34
39 | c1ccc(Nc2cccc3ccccc23)cc1 | -4.62
40 | CC(=O)CC(=O)Nc1ccccc1 | -2.77
